HttQ103 aggreg: inhibitors of mutant huntingtin aggregate formation in PC12 cells. hit rate 1.1% among 220,000. PC12 HttQ103-GFP aggregates, Acumen cytometry, 40 h. Potency, µM (highest dose often 46.1 µM), for the others: at the highest dose activity change, negative = inhibition, most hits filed as inhibitors; also: potency is read from the fitted curve at half-maximal effect; % is scaled to controls: 0 for no effect and ±100 for the full control effect; nearly all actives have a fitted effect of over 60% in size
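Aggregate formation scored by laser-scanning cytometer (488 excitation, 500–530 emission) in lysed PC12 cells expressing Q103-GFP after 100 nM tebufenozide induction; library tested in dose series, with ATPLite reagent added in the multiplex.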
HPGD block: inhibitors of human 15-hydroxyprostaglandin dehydrogenase (HPGD); P15428; purified HPGD, NADH fluorescence kinetic, PGE2 substrate; Potency, µM, for inactives: top-dose activity change, negative = inhibition, usual class: inhibitors; hit rate 4.3% among 150,000; AID 894; active = well fitted inhibition curve with a large enough effect, not every such curve was filed as active; inconclusive = small, poorly fitted or top-dose-only effect, or another doubt; inactive = no such curve, though single readings can be large or run the other way; also: potency is read from the fitted curve at half-maximal effect; % is scaled to controls: 0 for no effect and ±100 for the full control effect
Target sequence (P15428 whole entry, looked up): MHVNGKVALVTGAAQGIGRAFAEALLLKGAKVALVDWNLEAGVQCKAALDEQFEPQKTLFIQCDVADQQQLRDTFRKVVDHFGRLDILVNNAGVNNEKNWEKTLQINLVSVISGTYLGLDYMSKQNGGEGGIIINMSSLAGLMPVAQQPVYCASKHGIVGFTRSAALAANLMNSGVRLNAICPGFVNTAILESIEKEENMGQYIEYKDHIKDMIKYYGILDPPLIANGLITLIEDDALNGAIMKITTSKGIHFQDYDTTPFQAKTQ
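NADH formation kinetics: reaction with 30 uM PGE2 and 1 mM NAD+ (final), 20 nM enzyme, Tris-HCl pH 8 with Tween 20, after 15 min compound preincubation at room temperature. Fluorescence change, last versus first of five reads.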
HTT ATP protect: Huntington cell model cytoprotection by ATP luminescence; PC12 HTT-Q103 induced, cytoprotection, ATP luminescence, 40 h; Potency, µM (doses to about 56.4 µM), for inactives: cytoprotection (ATP increase), most hits filed as activators; hit rate 0.14% among 230,000; AID 1471; also: potency is read from the fitted curve at half-maximal effect; % of control where 0% means no effect; nearly all actives have a fitted effect of over 45% in size
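Compounds added alongside 100 nM tebufenozide, which induces toxic Q103 huntingtin exon 1-GFP in stable PC12 cells; surviving cells quantified by luminescent ATP measurement. Medium: phenol red-free DMEM, 5% equine and 5% calf serum.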
ALDH1A1 block: blocks purified human ALDH1A1 activity | P00352 | Purified ALDH1A1, NADH fluorescence, propionaldehyde substrate | Potency, µM (series often up to 75.3 µM), inactives show at the top dose activity, negative = inhibition, actives largely listed as inhibitors | hit rate 7.3% among 220,000 | AID 1030; active = well fitted inhibition curve with a large enough effect, not every such curve was filed as active; inconclusive = small, poorly fitted or top-dose-only effect, or another doubt; inactive = no such curve, though single readings can be large or run the other way;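 also: potency is read from the fitted curve at half-maximal effect; plate controls were no enzyme wells and a reference inhibitor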
PNC assembly inh: inhibitors of perinucleolar compartment assembly; PC3M PTB-GFP, PNC prevalence imaging, 16 h; stronger effect = lower value; activity change (PNC), negative = inhibition, % at 10 µM; hit rate 3.1% among 140,000;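 active = readout at or below -70, meaning at least 70% loss of cells showing the perinucleolar compartment, a nuclear body marking cancer cells; inconclusive = readout between -30 and a set limit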;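 also: plate controls were DMSO wells for no effect and camptothecin positive control wells for full effect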
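Read-out is percentage of cells bearing a perinucleolar compartment, from automated 20x imaging of fixed, Hoechst-stained PC3M PTB-GFP cells. Cells were seeded 4 h, then exposed 16 h to compound (23 nl of library stock) in duplicate plates.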
RGS12 GoLoco inh: blocks human Gai1 binding to RGS12 GoLoco peptide, red readout. Gai1:RGS12 GoLoco peptide FP, rhodamine, 10 min. Potency, µM (series often up to 61.6 µM), for the others: at the top dose activity, negative = inhibition, usual class: inhibitors. hit rate 0.44% among 230,000; active = well fitted inhibition curve with a large enough effect, not every such curve was filed as active; inactive = no such curve, though single readings can be large or run the other way; also: potency is read from the fitted curve at half-maximal effect; % is scaled to controls: 0 for no effect and ±100 for the full control effect; nearly all actives have a fitted effect of over 30% in size
Target sequence (P63096 whole entry, looked up): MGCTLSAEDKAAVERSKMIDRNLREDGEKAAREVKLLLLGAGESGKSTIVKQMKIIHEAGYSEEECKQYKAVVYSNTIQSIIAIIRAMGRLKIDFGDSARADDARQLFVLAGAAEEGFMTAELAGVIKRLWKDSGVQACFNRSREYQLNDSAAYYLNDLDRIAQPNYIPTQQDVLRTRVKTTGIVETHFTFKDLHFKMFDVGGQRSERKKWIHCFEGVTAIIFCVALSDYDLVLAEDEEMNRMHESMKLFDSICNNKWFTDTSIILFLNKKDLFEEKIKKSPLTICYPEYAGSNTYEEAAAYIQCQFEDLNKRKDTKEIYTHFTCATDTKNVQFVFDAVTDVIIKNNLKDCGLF
* marks the source's active call; other numbers are inactive results; ? = inconclusive; . = not tested or not shown; [ ] = another dose, or the depositor's remark. Only some compounds are listed: those with a hit (about 11% of all), similar ones and a draw of the others. Unless noted, calls follow the shape of the dose curve; as a rule, active = well fitted curve in the direction sought with a large enough effect; inconclusive = small, poorly fitted or top-dose-only effect, or another doubt; inactive = no such curve, though single readings can be large; an effect the other way counts as inactive or inconclusive.

SMILES | HttQ103 aggreg | HPGD block | HTT ATP protect | ALDH1A1 block | PNC assembly inh | RGS12 GoLoco inh
Cc1ccc(C(=O)Nc2cccc(C(=O)N3CCOCC3)c2)cc1 | -14% | -7% | -17% | 10% | 44 | -19%
CCn1c(C(=O)N2CCCC(C(=O)NCCc3ccc(C)cc3)C2)cc2sccc21 (stereo not drawn) | -26% | -5% | -33% | 32µM* | ? | 5%
CCOC(=O)C1CCCN(C2CC(=O)N(c3ccc(C)cc3)C2=O)C1 (stereo not drawn) | -1% | -5% | -4% | -8% | 44 | 2%
CCN(Cc1ccncc1)Cc1c(O)ccc2cc(Br)ccc12 | 5% | . | -19% | 0.56µM* | . | 52%
COc1ccc(-c2coc3cc4oc(=O)c5ccccc5c4cc23)cc1F | -15% | ? | -74%[10 µM] | -6% | -81* | 2%
O=C(NC1CCCCC1)Oc1cccc2ccccc12 | 25%[9.22 µM] | . | 29%[10 µM] | 7% | . | 11%
COc1cc2c(cc1OC)C1C(=O)c3ccc4c(c3OC1CO2)C=CC(C)(C)O4 (stereo not drawn) | . | -13% | -140% | 2% | . | -6%
O=C(CCOc1ccccc1)OCC(=O)c1cc2ccccc2o1 | -10% | 32µM* | -3%[10 µM] | -7% | -10 | 23%
CCc1nn(CC(=O)Nc2cc(C)ccc2C)c(=N)s1 | -12% | . | 6%[10 µM] | -3% | . | 6%
CCCOC(=O)c1c(NC(=O)CCCn2nc([N+](=O)[O-])cc2C)sc(C(=O)OC)c1C | -2% | -6% | 18%[10 µM] | ? | -119* | -10%
CCn1c(SCC(=O)N2CCCCC2)nc2c(c1=O)SC(C)C2 (stereo not drawn) | -6% | -19% | -17%[10 µM] | 22µM* | 45 | 9%
CCCC[C@@H]1C[C@H]1C(NC(=O)c1ccccc1)c1ccc(C(F)(F)F)cc1 (stereo partly drawn) | . | -13% | -44% | 7% | . | -9%
CC(=O)c1cccc(S(=O)(=O)N2CCCC(c3nc(-c4ccc(C)o4)no3)C2)c1 (stereo not drawn) | -8% | -27% | -7% | 10µM* | -12 | -12%
Cc1ccc(CSc2nnc(-c3ccc(S(=O)(=O)N4CCCC4)cc3)o2)cc1 | 4% | -7% | 10% | 2% | -92* | 9%
COCC(=O)N1CCC2(CCCN(Cc3ccc(C#N)cc3)C2)CC1 | . | -8% | -12% | -4% | . | 7%
Cc1cc(C)nc(NC(=O)c2cccc(Cl)c2)n1 | -4% | . | -11%[10 µM] | 16% | 53 | .
O=C(Nc1nc2c(F)cc(F)cc2s1)C1CC(=O)N(Cc2ccco2)C1 (stereo not drawn) | -6%[9.22 µM] | . | -10%[10 µM] | 14µM* | . | -2%
CC(NNC(=O)c1ccccc1)c1ccccc1 (stereo not drawn) | 42% | . | -6% | . | . | .
COc1ccc(NC(=O)c2cc3c(s2)CCC(C)C3)cc1S(=O)(=O)N1CCOCC1 (stereo not drawn) | ? | -12% | 21%[10 µM] | 16µM* | ? | 3%
COc1ccc(NC(=O)COC(=O)c2ccc(S(=O)(=O)N(C)c3ccccc3OC)cc2)cc1OC | 1% | . | 29% | 2% | . | 1%
CC1(C)OC(=O)C(=CNCC(O)c2ccccc2)C(=O)O1 (stereo not drawn) | 5% | -18% | -31% | 11µM* | 15 | -4%
Cc1ccc(N2CN=C3SCC(=O)N3C2)cc1C | 8% | . | 8% | 2% | . | 4%
Cc1ccc(S(=O)(=O)NCCC(=O)Nc2nnc(C3CC3)s2)cc1C | -4% | -9% | 4% | 18µM* | ? | 2%
CCCC(=O)Nc1ccc(NC(=O)c2cccc(OC)c2)nc1 | 25% | 4% | -17% | 4% | -18 | 4%
O=C(CCN1CCN(S(=O)(=O)c2ccc(Cl)cc2)CC1)Nc1ccccc1F | 17% | . | -5% | ? | . | 7%
SMILES | HttQ103 aggreg | HPGD block | HTT ATP protect | ALDH1A1 block | PNC assembly inh | RGS12 GoLoco inh
CCOc1ccc(-n2c(C)cc(/C=N/Nc3nc(C)cc(=O)[nH]3)c2C)cc1 | -2%[9.22 µM] | . | 11%[10 µM] | . | . | 10%
COc1ccc(C2C(CC(=O)O)=C(O)C(=O)N2c2ccccc2)cc1 (stereo not drawn) | 18% | -23% | -25% | 18µM* | ? | 9%
COc1ccccc1/C=C/C=N/N1CCN(Cc2ccccc2)CC1 | -10% | -12% | 33%[10 µM] | ? | -5 | 1%
O=C(O)C[C@H](Cc1ccc2c(c1)OCO2)C(=O)O | . | -3% | 4%[10 µM] | 8%[13.5 µM] | . | 8%[14.2 µM]
Cc1c(NC(=O)c2cc3c(s2)-c2ccccc2OC3)cccc1[N+](=O)[O-] | 2% | ? | 8%[10 µM] | 14µM* | ? | 9%
Cc1cccc(N2CCN(C(=O)C3CCN(c4nnc(-n5cccc5)s4)CC3)CC2C)c1 (stereo not drawn) | ? | -3% | -13%[10 µM] | -14% | -112* | -10%
Cc1cc(NNC(=O)c2cccc(C(F)(F)F)c2)nc2c1c(C)nn2C | -10%[9.22 µM] | . | 4%[10 µM] | 13% | . | -2%
CC1CCCN(c2cc(N(C)CCO)c([N+](=O)[O-])c3nonc23)C1 (stereo not drawn) | -15% | . | 43% | ? | . | 5%
NC(=O)SCC(=O)Nc1cccc(Cl)c1 | 12% | -22% | -5% | 0.6µM* | -13 | 35%
CN(C)c1ccc(-c2cc(NCc3ccccc3)ncn2)cc1 | . | ? | -85% | ? | . | 5%
CC[n+]1c(C)sc2c(C)cc(C)cc21 | 33% | -1% | 14%[10 µM] | 13% | -99* | 2.5µM*
O=C(COC(=O)C12CC3CC(CC(C3)C1)C2)Nc1ncc(Cl)cc1Cl | -2% | -10% | 8% | ? | -88* | 21%
O=C(c1ccco1)N1CCC[C@@]2(CCN(Cc3ccccc3)C2)C1 | . | -6% | -63% | -12% | . | 2%
COc1ccc(Nc2c3c(c(C#N)c4nc5ccccc5n24)CCC3)cc1 | 9% | 1.3µM* | 2% | ? | 8 | 28%
Cc1nnc(C)c2c(C)n(-c3ccc(Br)cc3)c(C)c12 | 3% | 2% | 3% | 4% | ? | -8%
C=C(C)C(=O)OCC1CN2C(CCC(C)C2c2ccc(Br)cc2)C(=O)O1 (stereo not drawn) | . | . | ? | 0%[13.5 µM] | . | .
COc1ccc(NC(=S)N(CCCN2CCC(C)CC2)Cc2cccs2)cc1 | -2% | . | -33% | 20µM* | . | -7%
CCc1ccc(-c2nc(SCC(=O)N3CCOCC3)n[nH]2)cc1 | 8% | . | -82% | 10% | . | 2%
CCOc1ccc(C(=O)Nc2ccc(-c3nc4ccccc4[nH]3)cc2)cc1[N+](=O)[O-] | 25% | -1% | -11%[10 µM] | 5% | -116* | 6%
CCN(CC)c1ccc(NC(=O)c2nc3nc(C)cc(C(F)F)n3n2)cc1 | -12% | 22µM* | 2%[10 µM] | 11µM* | 20 | 47%
S=C(Nc1ccccc1)N1CCN(C(=S)c2ccccc2)CC1 | -17% | . | 0% | 13µM* | . | 7%
Cc1cc(C(=O)N/N=C/c2cc(Br)ccc2OC(=O)c2ccccc2)n[nH]1 | 2µM* | -15% | -36%[10 µM] | -7% | -24 | 12%
COc1ccc(-c2nnc(SCC(=O)NC(=O)NCc3ccco3)o2)cc1 | 2% | 20µM* | -11% | 22µM* | -6 | 3%
O=C(NCc1ccc2c(c1)OCO2)c1ccc(CS(=O)(=O)c2ccc(Br)cc2)o1 | ? | 4% | 10% | -10% | -87* | 1%

Assay outcomes from PubChem BioAssay.
